IDE exosite inh = exo-site inhibitors of human insulin-degrading enzyme; P14735; purified IDE, FL-6b probe fluorescence polarization; hits give low values; AID 1259349; z-score at 20 µM; actives 6.3% (n = 17,000);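 active = z-score of -3 or lower, meaning strong loss of probe binding signal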;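 note: His-tagged human IDE residues 42-1019 made in E. coli with 30 nM FL-6b probe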
Large screens that a line does not name were inactive. Shown is part of a subset that was picked to be rich in hits.

O=C(CC1CC1)N1CC(=O)N2[C@H](CO)[C@H](c3ccc(C#Cc4ccc(F)cc4)cc3)[C@H]2C1	none
COc1cccc(CN2[C@@H]3CNC[C@H]2C3c2ccc(/C=C/c3ccccc3)cc2)c1 (stereo partly specified)	none
Cc1ccccc1S(=O)(=O)N1C[C@@H](O)COC[C@H]2O[C@H](CC(=O)N3CCCCC3)CC[C@@H]21	none
O=C(NC1Cc2ccccc2C1)[C@H]1[C@H](CO)[C@H]2Cn3c(cccc3=O)[C@H]2N1C(=O)c1cnccn1	none
COc1ccc2c3c(n(C)c2c1)[C@@H](CO)N(S(=O)(=O)c1cn(C)cn1)CC31CCN(C)CC1	none
Cc1cccc(-c2ccc([C@@H]3[C@@H](CO)N4CCCCN(C(=O)c5cccnc5)C[C@@H]34)cc2)c1	IDE exosite inh -3.25
CCN(C[C@@H]1[C@@H](c2ccccc2)[C@@H](CO)N1CC1CC1)C(=O)c1ccccn1	none
OC[C@H]1[C@H](c2ccc(C#Cc3ccccc3F)cc2)[C@H]2CN(Cc3cncnc3)CCCCN21	IDE exosite inh -5.7
CN(C)CC(=O)N1[C@@H]2c3ccc(C4=CCCCC4)c(=O)n3C[C@@H]2[C@@H](CO)[C@@H]1C(=O)Nc1nccs1	none
COc1cccc(-c2ccc([C@@H]3[C@@H](CO)N4C(=O)CN(C(=O)c5ccncc5)C[C@H]34)cc2)c1	none
